# Sampled rows, rich in hits. Any-hit rate of the full collection: about 4.3%.
# Wnt bcat act: Wnt/beta-catenin pathway activators, primary screen, cell-based, plate reader, single point; Wnt/beta-catenin reporter cell assay, activator; activation, % at 9.35 µM; actives 1.2% (n = 300,000); in the data active means activation above about 30%, passing the limit was not always enough; inconclusive means no clear call, values can overlap the other calls
# esBAF inh: Bmi1 luciferase reporter increase in mESCs, primary screen, esBAF inhibitor project, mouse ES cells, Bmi1 luciferase knock-in, single point; 24 h; 100% = twice the neutral-well signal; actives 2% (n = 350,000); reporter increase, % at 12.5 µM; in the data active means activation above about 40%; inconclusive means no clear call, values can overlap the other calls;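 further: a rise in the Bmi1 reporter signal indicates esBAF inhibition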
# MITF act: activators of MITF-driven TRPM1 promoter reporter, primary screen, cell-based, SK-MEL-5, luciferase, single point; SK-MEL-5 TRPM1-promoter luciferase, 24 h; % of positive control, neutral wells = 0; activation, % at 12.5 µM; actives 0.75% (n = 300,000); AID 588334, 2011;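 active means mean activation of at least 80% with every replicate also reaching 80%; inconclusive means mean reaches 80% but some replicate falls short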
# HSF1 activator: HSF-1 activators, primary screen, NIH3T3-HGL cells, MG132 stress, luminescence, single point | NIH3T3-HGL HSF-1 luciferase reporter, 8 h; 100% = twice DMSO control signal | actives 1.7% (n = 300,000) | activation, % at 9 µM;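 active means mean replicate activation of at least 50% with a set share of replicates each reaching 50%; inconclusive means only one of those two conditions met; inactive means mean below 50% and too few replicates reaching it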
# SMARCA2 activ: SMARCA2 (BRM) function activators, primary screen, cell-based, luminescence, high throughput; MG213 cells, MMTV-luciferase reporter, dexamethasone, overnight; activation, % at 9.1 µM; actives 1% (n = 370,000); AID 652017, 2013; in the data active means activation above about 7.8%
# HSF1 inh: HSF1 inhibitors in luciferase reporter cells, primary screen, cell-based, NIH3T3, luminescence; NIH3T3-HGL HSE-luciferase, MG132-induced, luminescence 8 h; stronger effect = lower value; activity change, negative = inhibition, % at 7.5 µM (by protocol); actives 0.77% (n = 300,000); AID 2098, 2009;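 active means more than half of replicate wells show activity change below -50%, luminescence cut by over half; inconclusive means some wells, but at most half, below -50%; inactive means no replicate well below -50%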;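 further: luciferase reports HSF-1 transcriptional activity via heat shock element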
# Hits are given with their value; . = inactive; ? = inconclusive; / = not tested or not shown.
SMILES,Wnt bcat act,esBAF inh,MITF act,HSF1 activator,SMARCA2 activ,HSF1 inh
O=C1C2CC=CCC2C(=O)N1c1ccc(NCCc2ccccc2F)c([N+](=O)[O-])c1 (stereo not given),/,.,.,64,.,.
COc1ccccc1-c1cnc(C(O)c2ccc(C)cc2)[nH]1 (stereo not given),.,54.6,/,/,.,/
C[C@@H]1CCCCO[C@H](CN(C)C(=O)c2ccncc2)[C@@H](C)CN([C@H](C)CO)C(=O)c2cc(NC(=O)NC3CCCCC3)ccc2O1,/,.,/,/,/,/
O=C(C[C@@H]1C=C[C@@H](NC(=O)c2cccc(F)c2)[C@H](CO)O1)NCc1ccc(Oc2ccccc2)cc1,/,.,/,/,/,/
Oc1ccc(-c2csc(-c3ccccc3)n2)cc1O,.,60,.,155,.,.
Cc1ccc2oc(C(=O)N(Cc3ccncc3)CC3CCCO3)c(C)c2c1 (stereo not given),.,58,.,.,.,.
C[C@H](CO)N1C[C@H](C)[C@H](CN(C)C)Oc2ccc(NS(=O)(=O)c3ccc(F)cc3)cc2C1=O,/,.,/,/,/,/
O=C(Nc1ccccn1)c1ccc2c(c1)OCO2,.,/,.,.,.,.
COC(=O)C1(O)CC(CC(C)C)=NN1C(=O)c1ccccc1 (stereo not given),/,.,.,148,.,.
Cc1nnc(NC(=O)COc2ccccc2)s1,.,.,.,.,.,.
COc1cccc(C(=O)OCC(=O)NCc2ccc3c(c2)OCO3)c1OC,.,.,.,/,.,/
COc1ccc(NC(=O)N(C)C[C@@H]2Oc3ccc(NS(=O)(=O)c4ccc(Cl)cc4)cc3C(=O)N([C@H](C)CO)C[C@H]2C)cc1,/,.,/,/,/,/
OC(c1ccc(F)cc1)c1nc(-c2ccc(F)c(Cl)c2)cs1 (stereo not given),.,.,/,/,.,/
O=c1c2ccccc2nc(SCc2cn3ccsc3n2)n1-c1ccccc1,.,.,.,65,.,.
COc1cc2ccccc2cc1C(=O)Nc1ccc(O)cc1,53,?,/,.,.,.
CCOC(=O)c1c(NC(=O)CSc2nc3ccccc3s2)sc(C)c1C,.,.,/,.,.,.
Cc1cc(C)nc(NC(=O)c2ccc(C)c([N+](=O)[O-])c2)n1,/,/,.,.,.,-72
COc1cccc(-c2cc(C(=O)Nc3cccnc3)no2)c1,.,.,/,78,.,.
CC(C)(C)c1cccc(/C=N/O)c1O,.,/,.,66,.,.
CC(C)Oc1ccc(C(=O)NC2CCCCC2)cc1,/,50,.,?,.,.
COc1ccc(N=Cc2nc(-c3ccccc3)oc2OC(=O)c2ccccc2)cc1,54,/,.,.,.,.
N=c1c(S(=O)(=O)c2ccccc2)cc2c(=O)n3ccccc3nc2n1C1CCCC1,.,.,.,.,.,.
Cc1nc(-c2ccc(NC(=O)CC(C)C)cc2)cs1,37,/,92,.,.,.
Cc1ccc(S(=O)(=O)Nc2ccc3c(c2)C(=O)N([C@H](C)CO)C[C@H](C)[C@@H](CN(C)CC2CC2)OCCCC[C@@H](C)O3)cc1,/,.,/,/,/,/
Cc1ccc(CCNC(=O)C2CC(c3ccccc3[N+](=O)[O-])=NO2)cc1 (stereo not given),.,.,.,.,.,.
SMILES,Wnt bcat act,esBAF inh,MITF act,HSF1 activator,SMARCA2 activ,HSF1 inh
Brc1ccc(-c2nnc(-c3ccco3)o2)cc1,/,59.5,?,62.7,.,.
C[C@@H]1CN([C@H](C)CO)C(=O)c2cc(-c3cccnc3)cnc2O[C@@H]1CN(C)C(=O)NC1CCCC1,/,.,/,/,/,/
CCCOc1c(Br)cc(C2C3=C(CCCC3=O)N(C)C3=C2C(=O)CCC3)cc1OC,.,/,.,.,.,.
Cc1nn(-c2cccc(Cl)c2)c2c1C(c1ccncc1)C(C#N)=C(N)O2 (stereo not given),/,.,/,82,.,.
C=CCn1cnc2c(c1=O)c1nc3ccccc3nc1n2/N=C/c1cc(OC)c(OC)c(OC)c1,/,.,.,.,.,.
CCCC#Cc1ccc2c(c1)O[C@H](CN(C)C(=O)c1ccccc1)[C@@H](C)CN([C@H](C)CO)S2(=O)=O,/,.,/,/,/,/
O=C1C(Cl)=C(Nc2ccccc2O)C(=O)N1c1ccccc1,55,.,/,.,.,.
CCc1ccc(C(=O)Nc2ccc3nc(C)ccc3c2)cc1,.,.,99,.,.,.
COC(=O)c1ccc2nc(Nc3nc4c(F)cc(F)cc4s3)sc2c1,.,/,.,.,.,-87.8
COc1ccc(-c2cc(C(=O)NCc3cccnc3)no2)cc1,/,.,.,.,.,.
Cc1cccc(Cc2cnc(NC(=O)C3=NCCN3)s2)c1,.,.,.,.,.,.
O=C(Nc1ccccc1)Nc1ccc(Nc2ccccc2)cc1,.,/,/,.,.,.
Fc1ccccc1C1CCN(Cc2nc(CC3CC3)no2)C1 (stereo not given),44,/,.,.,.,.
c1ccc(CSc2nnc(-c3ccco3)n2Cc2ccco2)cc1,/,?,/,79.9,.,.
Cn1cncc1C#Cc1ccc2c(=O)c3ccccc3oc2c1,44,?,.,/,.,/
COc1ccc(C/C(C)=N/NC(=S)Nc2ccccc2F)cc1,.,/,.,.,.,-64
CC(=O)c1cccc(NC(=O)c2cc3ccccn3n2)c1,?,54,/,.,.,.
COCCn1c(C)cc(C(=O)CSc2nc3ccccc3c(=O)n2Cc2ccco2)c1C,55,97,.,.,.,.
COc1ccccc1C(=O)Nc1nc2cc3c(cc2s1)OCCO3,/,.,.,.,/,.

# High-throughput results as filed in PubChem.
